{"source": "the supplement of paper PMC8728848", "binders": {"B1": {"name": "Aap lectin (Staphylococcus epidermidis) (protein)", "chain": "VNLNYSSPFMSLLSMPADSSSNNTKNTIDIPPTTVKGRDNYDFYGRVDIESNPTDLNATNLTRYNYGQPPGTTTAGAVQFKNQVSFDKDFDFNIRVANNRQSNTTGADGWGFMFSKKDGDDFLKNGGILREKGTPSAAGFRIDTGYYNNDPLDKIQKQAGQGYRGYGTFVKNDSQGNTSKVGSGTPSTDFLNYADNTTNDLDGKFHGQKLNNVNLKYNASNQTFTATYAGKTWTATLSELGLSPTDSYNFLVTSS"}}, "test_in_all_cases": "glycan array binding signal (z-score within array); higher = stronger binding", "conditions_in_all_cases": "glycan notation: IUPAC condensed, linker removed", "key": {"[1]": {"molecular_target": "Fuc(a1-2)Gal(b1-3)GlcNAc(b1-2)Man(a1-3)[Fuc(a1-2)Gal(b1-3)GlcNAc(b1-2)Man(a1-6)]Man(b1-4)GlcNAc(b1-4)[Fuc(a1-6)]GlcNAc", "procedure,_shortened": "(§1)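 The Consortium for Functional Glycomics database supplied 3228 glycan arrays, of which those lacking an available protein sequence were dropped. The binding signal, a within-array Z-score, was averaged across arrays of the same protein sequence and across linkers. Negative scores can be read as non-binding.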"}, "[2]": {"molecular_target": "Fuc(a1-2)Gal(b1-3)GlcNAc(b1-3)Gal(b1-4)Glc", "procedure,_shortened": "as §1"}, "[3]": {"molecular_target": "Fuc(a1-2)Gal(b1-4)GlcNAc(b1-2)Man(a1-3)[Fuc(a1-2)Gal(b1-4)GlcNAc(b1-2)Man(a1-6)]Man(b1-4)GlcNAc(b1-4)[Fuc(a1-6)]GlcNAc", "procedure,_shortened": "as §1"}, "[4]": {"molecular_target": "Fuc(a1-2)Gal(b1-4)[Fuc(a1-3)]GlcNAc(b1-3)Gal(b1-4)[Fuc(a1-3)]GlcNAc(b1-3)Gal(b1-4)[Fuc(a1-3)]GlcNAc", "procedure,_shortened": "as §1"}, "[5]": {"molecular_target": "Fuc(a1-2)[Gal(a1-3)]Gal(b1-3)GlcNAc(b1-2)Man(a1-3)[Fuc(a1-2)[Gal(a1-3)]Gal(b1-3)GlcNAc(b1-2)Man(a1-6)]Man(b1-4)GlcNAc(b1-4)[Fuc(a1-6)]GlcNAc", "procedure,_shortened": "as §1"}, "[6]": {"molecular_target": "Fuc(a1-2)[Gal(a1-3)]Gal(b1-4)GlcNAc", "procedure,_shortened": "as §1"}, "[7]": {"molecular_target": "Fuc(a1-2)[Gal(a1-3)]Gal(b1-4)GlcNAc(b1-3)[Fuc(a1-2)[Gal(a1-3)]Gal(b1-4)GlcNAc(b1-6)]GalNAc", "procedure,_shortened": "as §1"}, "[8]": {"molecular_target": "Fuc(a1-2)[Gal(a1-3)]Gal(b1-4)GlcNAc(b1-6)GalNAc", "procedure,_shortened": "as §1"}, "[9]": {"molecular_target": "Fuc(a1-2)[GalNAc(a1-3)]Gal(b1-3)GalNAc(b1-3)Gal(a1-4)Gal(b1-4)Glc", "procedure,_shortened": "as §1"}, "[10]": {"molecular_target": "Fuc(a1-2)[GalNAc(a1-3)]Gal(b1-4)GlcNAc(b1-3)GalNAc", "procedure,_shortened": "as §1"}, "[11]": {"molecular_target": "Fuc(a1-3)[Gal(b1-4)]GlcNAc(b1-3)Gal(b1-4)[Fuc(a1-3)]GlcNAc(b1-3)Gal(b1-4)[Fuc(a1-3)]GlcNAc", "procedure,_shortened": "as §1"}, "[12]": {"molecular_target": "Fuc(a1-3)[Gal3S(b1-4)]GlcNAc6S", "procedure,_shortened": "as §1"}, "Fuc(b1-3)GlcNAc": {"molecular_target": "Fuc(b1-3)GlcNAc", "procedure,_shortened": "as §1"}, "[13]": {"molecular_target": "Gal(a1-3)Gal(b1-3)GlcNAc(b1-2)Man", "procedure,_shortened": "as §1"}, "[14]": {"molecular_target": "Gal(a1-3)Gal(b1-3)GlcNAc(b1-2)Man(a1-3)[Gal(a1-3)Gal(b1-3)GlcNAc(b1-2)Man(a1-6)]Man(b1-4)GlcNAc(b1-4)GlcNAc", "procedure,_shortened": "as §1"}, "Gal(b1-3)GlcNAc(b1-2)Man": {"molecular_target": "Gal(b1-3)GlcNAc(b1-2)Man", "procedure,_shortened": "as §1"}, "[15]": {"molecular_target": "Gal(b1-3)GlcNAc(b1-2)[Gal(b1-3)GlcNAc(b1-6)]Man(a1-6)[Gal(b1-3)GlcNAc(b1-2)Man(a1-3)]Man(b1-4)GlcNAc(b1-4)GlcNAc", "procedure,_shortened": "as §1"}, "[16]": {"molecular_target": "Gal(b1-3)GlcNAc(b1-3)Gal(b1-4)[Fuc(a1-3)]GlcNAc", "procedure,_shortened": "as §1"}, "[17]": {"molecular_target": "Gal(b1-3)GlcNAc(b1-3)GalNAc", "procedure,_shortened": "as §1"}, "Gal(b1-4)GlcNAc(b1-2)Man": {"molecular_target": "Gal(b1-4)GlcNAc(b1-2)Man", "procedure,_shortened": "as §1"}, "[18]": {"molecular_target": "Gal(b1-4)GlcNAc(b1-2)Man(a1-3)[Gal(b1-4)GlcNAc(b1-2)Man(a1-6)][GlcNAc(b1-4)]Man(b1-4)GlcNAc(b1-4)[Fuc(a1-6)]GlcNAc", "procedure,_shortened": "as §1"}, "[19]": {"molecular_target": "Gal(b1-4)GlcNAc(b1-2)[Gal(b1-4)GlcNAc(b1-6)]Man(a1-6)[GlcNAc(b1-4)][Gal(b1-4)GlcNAc(b1-2)Man(a1-3)]Man(b1-4)GlcNAc(b1-4)GlcNAc", "procedure,_shortened": "as §1"}, "[20]": {"molecular_target": "Gal(b1-4)GlcNAc(b1-3)Gal(b1-4)Glc", "procedure,_shortened": "as §1"}, "[21]": {"molecular_target": "Gal(b1-4)GlcNAc(b1-3)Gal(b1-4)GlcNAc(b1-2)[Gal(b1-4)GlcNAc(b1-3)Gal(b1-4)GlcNAc(b1-6)]Man(a1-6)[Gal(b1-4)GlcNAc(b1-3)Gal(b1-4)GlcNAc(b1-2)Man(a1-3)]Man(b1-4)GlcNAc(b1-4)GlcNAc", "procedure,_shortened": "as §1"}, "[22]": {"molecular_target": "Gal(b1-4)GlcNAc(b1-3)Gal(b1-4)GlcNAc(b1-3)Gal(b1-4)GlcNAc(b1-2)Man(a1-3)[Gal(b1-4)GlcNAc(b1-3)Gal(b1-4)GlcNAc(b1-3)Gal(b1-4)GlcNAc(b1-2)Man(a1-6)]Man(b1-4)GlcNAc(b1-4)[Fuc(a1-6)]GlcNAc", "procedure,_shortened": "as §1"}, "[23]": {"molecular_target": "Gal(b1-4)GlcNAc(b1-3)Gal(b1-4)GlcNAc(b1-3)Gal(b1-4)GlcNAc(b1-3)Gal(b1-4)GlcNAc(b1-2)[Gal(b1-4)GlcNAc(b1-3)Gal(b1-4)GlcNAc(b1-3)Gal(b1-4)GlcNAc(b1-3)Gal(b1-4)GlcNAc(b1-6)]Man(a1-6)[Gal(b1-4)GlcNAc(b1-3)Gal(b1-4)GlcNAc(b1-3)Gal(b1-4)GlcNAc(b1-3)Gal(b1-4)GlcNAc(b1-2)Man(a1-3)]Man(b1-4)GlcNAc(b1-4)[Fuc(a1-6)]GlcNAc", "procedure,_shortened": "as §1"}, "[24]": {"molecular_target": "Gal(b1-4)GlcNAc(b1-3)Gal(b1-4)GlcNAc(b1-3)Gal(b1-4)GlcNAc(b1-3)Gal(b1-4)GlcNAc(b1-3)Gal(b1-4)GlcNAc(b1-2)Man(a1-3)[Gal(b1-4)GlcNAc(b1-3)Gal(b1-4)GlcNAc(b1-3)Gal(b1-4)GlcNAc(b1-3)Gal(b1-4)GlcNAc(b1-3)Gal(b1-4)GlcNAc(b1-2)Man(a1-6)]Man(b1-4)GlcNAc(b1-4)[Fuc(a1-6)]GlcNAc", "procedure,_shortened": "as §1"}}, "note": "About 410 targets per protein were measured; listed, in parts, are those with the strongest signals and a random draw of the rest.", "data": [{"binder": "B1", "values": [{"measurement": "glycan array binding signal (z-score)", "setting": "[1]", "result": 2.87}, {"measurement": "glycan array binding signal (z-score)", "setting": "[2]", "result": -0.68}, {"measurement": "glycan array binding signal (z-score)", "setting": "[3]", "result": -0.829}, {"measurement": "glycan array binding signal (z-score)", "setting": "[4]", "result": -0.534}, {"measurement": "glycan array binding signal (z-score)", "setting": "[5]", "result": 3.02}, {"measurement": "glycan array binding signal (z-score)", "setting": "[6]", "result": 3.04}, {"measurement": "glycan array binding signal (z-score)", "setting": "[7]", "result": 2.98}, {"measurement": "glycan array binding signal (z-score)", "setting": "[8]", "result": -0.267}, {"measurement": "glycan array binding signal (z-score)", "setting": "[9]", "result": -0.573}, {"measurement": "glycan array binding signal (z-score)", "setting": "[10]", "result": 0.8}, {"measurement": "glycan array binding signal (z-score)", "setting": "[11]", "result": 0.476}, {"measurement": "glycan array binding signal (z-score)", "setting": "[12]", "result": -0.816}, {"measurement": "glycan array binding signal (z-score)", "setting": "Fuc(b1-3)GlcNAc", "result": 0.487}, {"measurement": "glycan array binding signal (z-score)", "setting": "[13]", "result": 2.18}, {"measurement": "glycan array binding signal (z-score)", "setting": "[14]", "result": 2.88}, {"measurement": "glycan array binding signal (z-score)", "setting": "Gal(b1-3)GlcNAc(b1-2)Man", "result": 3.17}, {"measurement": "glycan array binding signal (z-score)", "setting": "[15]", "result": -0.728}, {"measurement": "glycan array binding signal (z-score)", "setting": "[16]", "result": -0.351}, {"measurement": "glycan array binding signal (z-score)", "setting": "[17]", "result": 0.183}, {"measurement": "glycan array binding signal (z-score)", "setting": "Gal(b1-4)GlcNAc(b1-2)Man", "result": 3}, {"measurement": "glycan array binding signal (z-score)", "setting": "[18]", "result": 0.361}, {"measurement": "glycan array binding signal (z-score)", "setting": "[19]", "result": -0.475}, {"measurement": "glycan array binding signal (z-score)", "setting": "[20]", "result": 0.463}, {"measurement": "glycan array binding signal (z-score)", "setting": "[21]", "result": -0.781}, {"measurement": "glycan array binding signal (z-score)", "setting": "[22]", "result": 2.92}, {"measurement": "glycan array binding signal (z-score)", "setting": "[23]", "result": 0.345}, {"measurement": "glycan array binding signal (z-score)", "setting": "[24]", "result": 0.727}]}]}
